From PubChem BioAssay AID1778 (Sanford-Burnham Center for Chemical Genomics, 2009)
“And” between values parts separate entries of the source, which are not always exact repeats. Equal values may be shown once. The whole screen tested about 290,000 compounds, of which about 260 (0.09%) were called active. Cut-off read from the data, not from the text of the source: active = inhibition above about 50%; inactive = the rest. Only a selection was taken, and actives are over-represented in it overall. Potency and affinity values are given separately.

Molecular target: Kappa-type opioid receptor (Homo sapiens) (UniProt P41145)
Assay: KOR antagonists, beta-arrestin recruitment, cell-based, luminescence, uHTS (AID 1778)
Settings: antagonist mode, active compounds read high; at 10 µM unless noted

Sequence of Kappa-type opioid receptor (Homo sapiens) (P41145 whole entry, looked up): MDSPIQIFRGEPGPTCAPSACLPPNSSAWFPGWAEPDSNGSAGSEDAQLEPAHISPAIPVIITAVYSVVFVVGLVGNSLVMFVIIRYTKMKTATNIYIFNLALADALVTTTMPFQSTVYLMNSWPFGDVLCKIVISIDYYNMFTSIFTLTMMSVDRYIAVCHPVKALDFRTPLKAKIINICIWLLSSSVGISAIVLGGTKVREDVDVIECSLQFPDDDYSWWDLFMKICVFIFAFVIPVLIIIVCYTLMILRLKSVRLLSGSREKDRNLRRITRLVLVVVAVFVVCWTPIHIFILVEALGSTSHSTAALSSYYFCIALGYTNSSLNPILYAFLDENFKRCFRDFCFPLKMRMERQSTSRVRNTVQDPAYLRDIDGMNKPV

inhibition, inactive:
Oc1c(/C=N/c2ccccn2)sc2ccccc12 -1.9%
COc1ccc(CNC(=O)C2CCC(CNS(=O)(=O)c3ccc(C)cc3)CC2)cc1 (stereo not drawn) 5.5%
COc1cc(NC(=O)CN2CCCCC2)c(C)cc1[N+](=O)[O-] 13%
COC(=O)c1cccc(-n2c(=O)n(Cc3ccccc3)c(=O)c3[nH]cnc32)c1C 23.8%
N=C1S/C(=C\c2ccco2)C(=O)N1c1ccc2c(c1)OCO2 -11.9% [at 20 µM]
O=C(O)CCCc1c(-[n+]2ccccc2)[nH]c2ccccc12 5.9%
COc1cc(/C=C2\SC(=N)N(c3ccc(F)cc3)C2=O)ccc1O -30.7%
CS(=O)(=O)Nc1cccc2cccnc12 30.9%
C#CCOCCOCCOCCNc1nc(N2CCN(C(=O)[C@H](C)n3cc(CCCN=C(N)N)nn3)CC2)nc(N2CCN(C(=O)[C@H](CCCCN)n3cc(CCCC)nn3)CC2)n1 -17.1%
C/C(=N\Nc1ncc(Cl)cc1Cl)c1ccc(C#N)cc1 -10%
COc1ccc(N=Nc2nc(-c3ccccc3)c(-c3ccccc3)[nH]2)cc1 28.4%
CCOCCCNC(=O)c1cc(=O)n(Cc2cccc(C)c2)c2ccccc12 3.1%
Cn1c(CNC(=O)c2ccco2)nnc1SCC(=O)c1ccccc1 0.9%
COc1cc2c(cc1OC)CN(C(=O)CCNS(=O)(=O)c1ccccc1F)CC2 5.3%
Clc1ccc(SCc2cn3cccnc3n2)cc1 -15.8%
CC(C)(C)c1ccc(OCc2cnc(Cl)s2)cc1 -46.2% [at 20 µM]
OCC1(Cc2cccc(Cl)c2)CCCN(Cc2sc(N3CCCC3)nc2Cl)C1 (stereo not drawn) -39.6% [at 20 µM]
COC(=O)C1c2ccccc2-c2ccccc21 -7.3%
Cc1oc2c(c(=O)c1C)C(=O)CC(c1ccccc1)C2 (stereo not drawn) -21.1%
Oc1ccc2ccccc2c1N=Nc1ccc(F)cc1 6.7% and 41.7%
COc1ccc(NS(=O)(=O)c2cc(NC(=O)c3cccnc3Cl)ccc2N2CCCC2)cc1 37.4%
O=C(NCCc1nnc2ccc(N3CCCCCC3)nn12)c1ccccc1 -2.6%
C/C(=N\NC(=O)COc1ccccc1-c1ccccc1)c1cccnc1 -42.8%
CCOC(=O)N1CCN(C(=O)Nc2sc3nc4n(c(=O)c3c2C)CCC(C)CC4)CC1 (stereo not drawn) -7.4%
COc1cccc(N=Nc2ccc3ccccc3c2O)c1 1.7% [at 20 µM]
C=CCN1C(=O)C(CC(=O)O)SC1=Nc1ccc(C(=O)O)cc1 (stereo not drawn) 5.3%
COc1cc(/C=N/n2nnnc2N)ccc1OC(C)C 26.9%
COc1ccc(Cn2c(=O)c3[nH]cnc3n(-c3ccccc3C)c2=O)cc1 -13.7%
CCCOc1cccc(-c2cc(C(=O)N/N=C/c3cccnc3)c3ccccc3n2)c1 -14%
Cc1c(C(=O)O)[nH]c2c1C(=O)CC(c1ccccc1)C2 (stereo not drawn) -26.9%
COc1ccc(C(=O)NC2CC3CCCC(C2)N3Cc2ccccc2)cc1 (stereo not drawn) 26.9%
COc1ccc(/C=C/C(=O)OCC(=O)N2CC(=O)Nc3ccccc32)cc1S(=O)(=O)N1CCOCC1 -27.5%
COc1c(F)c(F)c(C(=O)O)c(Nc2ccccc2)c1F 4.7%
Cc1ccccc1N(C(=O)Cn1nnc(-c2cccs2)n1)C(C(=O)NCCC(C)C)c1ccco1 (stereo not drawn) 23.7%
COc1ccc(NC(=O)c2ccc(CN(c3cc(Cl)ccc3C)S(=O)(=O)c3ccccc3)cc2)cc1OC -2.5%
Cc1ccc(NC(=O)c2ccc(Nc3c([N+](=O)[O-])cc([N+](=O)[O-])cc3[N+](=O)[O-])cc2)cc1 1.3%
O=C(CCc1ccccc1)Nc1nnc(-c2ccc3c(c2)OCCO3)o1 11.2%
N#Cc1ccc(NC(=O)CSc2cn[nH]n2)cc1 -56.1%
Cc1ccc(NC(=S)NCCN2CCOCC2)cc1C 16.7%
C/C(=N\Nc1nc2ccccc2[nH]1)c1ccc(C)o1 33.8%
C/C(=N\NC(=O)c1nnn(-c2nonc2N)c1-c1ccc2c(c1)OCO2)c1cccs1 -7.9%
CCOc1ccc(/C=C2/SC(=S)N(C(C(=O)O)c3ccccc3)C2=O)cc1OCC (stereo not drawn) -34.9%
CS(=O)(=O)NCCCCCCNS(C)(=O)=O -28.3%
CCCOc1cccc(-c2cc(C(=O)NN)c3ccccc3n2)c1 -44.7%
CCOc1ccc(N2CC(C(=O)Nc3ccncc3)CC2=O)cc1 (stereo not drawn) 15.6%
C=CCN1C(=O)/C(=C\C=C2\N(C)c3ccccc3C2(C)C)SC1=S 3.2%
NNC(=S)Nc1cccc(Cl)c1 18.7%
Cc1ccc(-c2csc(N3C(=N)SCC3=O)n2)cc1 26.9%
Cc1cccc(C(=O)c2ccccc2C(=O)O)c1 19.6%
Cc1c(Cl)cccc1NC(=S)N1CCCN(Cc2ccccc2F)C1 -15.1%
CC(Oc1ccc(Br)cc1)C(=O)NCc1ccccn1 (stereo not drawn) -23.9% [at 20 µM]
Cc1cccc(NC(=O)COC(=O)c2ccccc2SCC(=O)N2CCCC2)c1 30.1%
Fc1ccc(NC(=S)NC2CC3CCC(C2)N3Cc2ccco2)cc1 (stereo not drawn) 22.9% [at 20 µM]
COc1ccc(NC(=S)NC(NC(=O)c2cccc3ccccc23)C(Cl)(Cl)Cl)c([N+](=O)[O-])c1 (stereo not drawn) -86.5%
CCOc1ccc(C(=O)/C=C/Nc2ccc(S(=O)(=O)Nc3onc(C)c3C)cc2)cc1 -11%
O=C(Nc1cccc(F)c1)N1CC=C(n2c(=O)[nH]c3ccccc32)CC1 46.2%
Cc1c(N2C(=O)/C(=C/c3ccccc3)SC2=S)c(=O)n(-c2ccccc2)n1C -9.4%
COc1cc(OC)c(OC)cc1/C=N/NC(=S)NCC1CCCO1 (stereo not drawn) 1.1%
O=C(CSC1=NC(=O)C(c2ccccc2)C(=O)N1)Nc1cccc(Cl)c1 (stereo not drawn) -48.8%
CCOc1ccc(C(=O)/C=C/Nc2ccc(S(=O)(=O)N=C(N)N)cc2)cc1 1%
O=C(Nc1cccc2c1CCCC2)c1cc([N+](=O)[O-])cc([N+](=O)[O-])c1 -11.2%
O=C(Nc1ccccc1Oc1ccsc1C(=O)O)c1ccccc1 11%
N#C/C(=C/c1ccco1)C(N)=S -13.4%
C/C(=N\Nc1nc(Cl)c(Cl)cc1Cl)c1ccc(S(=O)(=O)NCc2ccco2)cc1 -56.4%
O=C(NC(NC(=S)Nc1cccc(C(=O)O)c1)C(Cl)(Cl)Cl)OCc1ccccc1 (stereo not drawn) 3.3%
CC(C)NS(=O)(=O)c1ccc(CCC(=O)Nc2ccc3c(c2)OCCO3)cc1 7.5%
Cc1cc(C)cc(NC(=O)CSc2nnc(-c3cc(C)[nH]n3)n2N)c1 -17.6%
COc1ccc(S(=O)(=O)N2CCN(C(=O)COc3ccc(C)c(C)c3)CC2)cc1OC -25.1%
CC(=O)Oc1ccc(C23CC4CC(CC(C4)C2)C3)cc1C(=O)O -9%
C/C(=N\NC(=O)c1ccc2c(c1)OCO2)c1cccnc1 14.6%
CC(=O)Nc1ccc(S(=O)(=O)NCCC(=O)OCc2ccc([N+](=O)[O-])cc2)cc1 16.8%
O=C1CCCC(=NCc2ccco2)C1 -29.5%
O=C1CCC([N+](=O)[O-])C(c2ccc(Cl)cc2)N1 (stereo not drawn) -23.8%
Nc1nc2sc3c(c2c(=O)s1)CCCC3 -49.8%
O=C(Nc1nnc(C2=COCCO2)o1)c1ccc(Cc2ccccc2)cc1 -22.6% [at 20 µM]
Cc1cccc(Cc2cnc(NC(=O)c3ccc(C)o3)s2)c1 -9.9%
O=[N+]([O-])c1ccc(Nc2ccccc2)c2nonc12 7.5%
COc1ccccc1NC(=O)c1ccc(CSc2ncccn2)cc1 7.4%
N=C1SCC(=O)N1c1ccccc1Cl 16.3%
COc1ccc(C(c2nnnn2C2CCCC2)N2CCC(C)CC2)cc1 (stereo not drawn) -3%
O=C1CC(C2CCCO2)C(=O)N1c1ccccc1 (stereo not drawn) -21.9%
Cc1cc(C(=O)Nc2ccc(Br)cc2)cs1 9.2%
CC1CC2=C(NC(=S)NC2c2cccc(F)c2)/C(=C/c2cccc(F)c2)C1 (stereo not drawn) 4.5%
COc1ccc(C(=O)N/N=C(\C)CC(=O)Nc2ccccn2)cc1OC 3.4%
COc1ccc(CNC(=S)NCc2ccc(Cl)cc2)cc1OC -4.7%
CCOC(=O)Cc1[nH]nc2c1C(Cc1ccccc1)C(C#N)=C(N)O2 (stereo not drawn) -4.1%
CCn1c(CNC(=O)c2ccco2)nnc1SCC(=O)Nc1cc(C(F)(F)F)ccc1Cl 1.4%
COc1ccc(-c2nn(CCC(=O)O)cc2/C=C/C(=O)O)cc1[N+](=O)[O-] 2.1%
CC/C(C)=N/Oc1nc(C)cc(C)n1 -35.7%
Oc1csc(Cc2nc(-c3ccc(-c4ccccc4)cc3)cs2)n1 3.4%

inhibition, active:
C(=N\Nc1nc(-c2ccccn2)nc2ccccc12)/c1ccccc1 76.2%
O=C(NCc1ccccc1)c1c(Cl)nc(Cl)c(Cl)c1Cl 58.5%
O=S(=O)(Nc1cccc2cccnc12)c1ccccc1 99.6%
N=C1S/C(=C\c2ccco2)C(=O)N1c1nccs1 71%
CCOC(=O)c1cnn(-c2nc3sc4c(c3c(=O)[nH]2)CCCC4)c1N 75%
O=C1C(Cl)=C(Nc2ccc3cn[nH]c3c2)C(=O)c2ccccc21 76.4%
CN(C)c1nc(=NCc2ccco2)ss1 83.2%
O=[N+]([O-])c1c(Nc2ccc(O)cc2)cc(Cl)c2nonc12 104%
